Reference: ChEMBL document CHEMBL3988442, “University of Dundee, Small-Polar-MMV Screening Library” (2021)
For some of these results: Potency and affinity values are given separately.

What was measured:
Parameters in all cases: scale not given: direction of the effect not stated beside the values
[1] = target: Protein translocase subunit SecA (Escherichia coli (strain K12)) (UniProt P10408); assay: Assay to Identify E. coli SecA ATPase Inhibitors; format: functional; conditions: 30 µM
[2] = target: T1, Ubiquitin-activating enzyme e1, putative (Leishmania donovani (strain BPK282A1)) (UniProt E9BSI1); assay: Leishmania donovani Ubiquitin Activating Enzyme (LdE1); format: functional; conditions: 30 µM
T1 sequence (whole entry): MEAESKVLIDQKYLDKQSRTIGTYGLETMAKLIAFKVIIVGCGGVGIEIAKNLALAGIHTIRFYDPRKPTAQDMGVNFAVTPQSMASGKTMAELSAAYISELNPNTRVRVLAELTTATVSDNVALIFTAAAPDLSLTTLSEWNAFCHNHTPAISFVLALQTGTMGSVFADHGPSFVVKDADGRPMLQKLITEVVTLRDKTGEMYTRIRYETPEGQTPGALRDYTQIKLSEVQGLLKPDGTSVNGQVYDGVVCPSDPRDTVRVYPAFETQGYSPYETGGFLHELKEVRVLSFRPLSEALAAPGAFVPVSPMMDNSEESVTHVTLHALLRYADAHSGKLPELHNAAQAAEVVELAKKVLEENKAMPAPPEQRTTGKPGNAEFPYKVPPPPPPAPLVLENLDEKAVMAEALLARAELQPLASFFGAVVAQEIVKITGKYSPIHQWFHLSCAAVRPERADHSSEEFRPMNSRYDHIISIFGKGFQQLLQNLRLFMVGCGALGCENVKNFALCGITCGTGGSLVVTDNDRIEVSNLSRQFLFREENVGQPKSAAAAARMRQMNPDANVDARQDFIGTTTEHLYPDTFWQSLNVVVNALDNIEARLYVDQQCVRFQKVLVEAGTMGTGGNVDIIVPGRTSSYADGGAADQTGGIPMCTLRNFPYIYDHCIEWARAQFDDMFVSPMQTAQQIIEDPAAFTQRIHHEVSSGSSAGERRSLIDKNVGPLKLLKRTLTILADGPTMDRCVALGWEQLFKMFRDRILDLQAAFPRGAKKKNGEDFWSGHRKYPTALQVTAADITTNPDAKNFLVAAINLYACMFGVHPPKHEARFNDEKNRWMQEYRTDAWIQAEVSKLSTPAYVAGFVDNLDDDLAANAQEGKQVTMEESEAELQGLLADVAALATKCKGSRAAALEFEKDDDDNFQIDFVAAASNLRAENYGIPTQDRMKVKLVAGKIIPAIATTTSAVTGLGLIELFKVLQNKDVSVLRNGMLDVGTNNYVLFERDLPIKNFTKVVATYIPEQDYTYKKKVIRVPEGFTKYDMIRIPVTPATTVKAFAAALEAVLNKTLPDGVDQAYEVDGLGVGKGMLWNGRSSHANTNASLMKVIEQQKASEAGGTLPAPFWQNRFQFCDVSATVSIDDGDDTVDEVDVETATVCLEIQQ

[3] = target: AMP-activated protein kinase, AMPK (Homo sapiens) (UniProt P54646+O43741+P54619+Q9UGJ0+Q9Y478+Q13131+Q9UGI9); assay: AMP-dependent Kinase enzyme assay. An in vitro enzyme assay that detects ADP turnover that is directly proportional to AMPK activity. This uses naive AMPK that is activated during the assay with MK-8722; format: functional; conditions: 30 µM
[4] = target: Sialic acid-binding Ig-like lectin 9 (Homo sapiens) (UniProt Q9Y336); assay: Hs-Siglec9 ALPHAscreen SOP 20170721; conditions: 10 µM
[5] = tested on: Trypanosoma cruzi; assay: Trypanosoma cruzi phosphomannomutase and mannose-1-phosphate guanylyltransferase assay; format: functional; conditions: 10 µM
[6] = target: T2, Arginase-2, mitochondrial (Homo sapiens) (UniProt P78540); assay: in vitro enzyme assay to detect the production of urea directly proportional to the activity of Arginase II; format: functional; conditions: 33.3 µM; further: in the data most compounds retested in dose-response had high values
T2 sequence (whole entry): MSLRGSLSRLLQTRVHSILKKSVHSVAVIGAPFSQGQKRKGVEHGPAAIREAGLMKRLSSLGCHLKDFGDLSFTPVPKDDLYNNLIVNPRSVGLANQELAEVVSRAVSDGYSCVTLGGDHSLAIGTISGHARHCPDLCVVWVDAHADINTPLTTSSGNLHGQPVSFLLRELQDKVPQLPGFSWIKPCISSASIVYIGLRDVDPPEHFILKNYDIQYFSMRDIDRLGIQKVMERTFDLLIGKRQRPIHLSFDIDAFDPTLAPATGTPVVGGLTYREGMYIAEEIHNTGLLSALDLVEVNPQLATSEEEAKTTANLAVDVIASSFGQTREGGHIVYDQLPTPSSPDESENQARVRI

[7] = target: T3, Proteasome subunit beta (Trypanosoma cruzi) (UniProt O96673); assay: Trypanosoma cruzi proteasome chymotrypsin-like activity (TcProtChymo) assay.; further: in the data most compounds retested in dose-response had high values; format: functional; conditions: 9.37 µM
T3 sequence (whole entry): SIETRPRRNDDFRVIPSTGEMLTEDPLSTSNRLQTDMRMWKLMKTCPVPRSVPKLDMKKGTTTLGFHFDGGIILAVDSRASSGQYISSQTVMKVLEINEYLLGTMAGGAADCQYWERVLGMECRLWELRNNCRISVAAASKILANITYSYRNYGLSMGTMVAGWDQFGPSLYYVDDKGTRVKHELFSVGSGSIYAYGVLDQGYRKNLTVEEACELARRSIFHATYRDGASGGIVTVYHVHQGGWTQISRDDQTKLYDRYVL

[8] = organism: Homo sapiens; assay: To identify inhibition of the IFN signalling (Jak-Stat) pathway via expression of an eGFP reporter gene under the control of an IFN-stimulated response element (ISRE) containing MxA promoter.; format: functional; conditions: 30 µM
[9] = target: T4, Tyrosyl-tRNA synthetase, putative (Trypanosoma cruzi (strain CL Brener)) (UniProt Q4DSP6); assay: Trypanosoma cruzi tyrosyl tRNA synthetase (TcYRS) _High Tyrosine SOP; format: functional; conditions: 30 µM; further: in the data most compounds retested in dose-response had high values
T4 sequence (whole entry): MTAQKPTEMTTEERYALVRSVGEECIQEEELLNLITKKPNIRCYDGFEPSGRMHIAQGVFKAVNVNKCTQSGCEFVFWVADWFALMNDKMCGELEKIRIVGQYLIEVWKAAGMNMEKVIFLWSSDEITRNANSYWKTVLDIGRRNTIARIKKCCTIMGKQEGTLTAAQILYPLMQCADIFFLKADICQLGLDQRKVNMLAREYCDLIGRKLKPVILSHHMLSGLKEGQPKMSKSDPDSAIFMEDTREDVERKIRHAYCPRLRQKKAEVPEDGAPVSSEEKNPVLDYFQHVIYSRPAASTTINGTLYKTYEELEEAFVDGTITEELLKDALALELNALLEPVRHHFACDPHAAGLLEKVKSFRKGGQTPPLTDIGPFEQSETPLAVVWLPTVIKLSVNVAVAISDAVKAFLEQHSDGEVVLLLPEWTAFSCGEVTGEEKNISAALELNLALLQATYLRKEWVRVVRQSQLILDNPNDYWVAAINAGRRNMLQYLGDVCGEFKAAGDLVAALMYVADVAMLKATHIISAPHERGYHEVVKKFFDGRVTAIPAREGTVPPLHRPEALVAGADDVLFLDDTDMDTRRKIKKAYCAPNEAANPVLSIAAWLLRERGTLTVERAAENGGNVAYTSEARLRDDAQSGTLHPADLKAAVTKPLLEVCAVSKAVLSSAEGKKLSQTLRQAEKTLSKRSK

[10] = target: T4, Tyrosyl-tRNA synthetase, putative (Trypanosoma cruzi (strain CL Brener)); assay: Trypanosoma cruzi tyrosyl tRNA synthetase (TcYRS) SOP; format: functional; conditions: 30 µM
[11] = target: Chromo domain-containing protein 1 (Saccharomyces cerevisiae (strain ATCC 204508 / S288c) (Baker's yeast)) (UniProt P32657); assay: ScCHD-1 Enzyme Inhibition Assay; format: functional; conditions: 30 µM; further: in the data most compounds retested in dose-response had high values
Chromo domain-containing protein 1 (Saccharomyces cerevisiae (strain ATCC 204508 / S288c) (Baker's yeast)), sequence (P32657 whole entry, the tested form may be a part): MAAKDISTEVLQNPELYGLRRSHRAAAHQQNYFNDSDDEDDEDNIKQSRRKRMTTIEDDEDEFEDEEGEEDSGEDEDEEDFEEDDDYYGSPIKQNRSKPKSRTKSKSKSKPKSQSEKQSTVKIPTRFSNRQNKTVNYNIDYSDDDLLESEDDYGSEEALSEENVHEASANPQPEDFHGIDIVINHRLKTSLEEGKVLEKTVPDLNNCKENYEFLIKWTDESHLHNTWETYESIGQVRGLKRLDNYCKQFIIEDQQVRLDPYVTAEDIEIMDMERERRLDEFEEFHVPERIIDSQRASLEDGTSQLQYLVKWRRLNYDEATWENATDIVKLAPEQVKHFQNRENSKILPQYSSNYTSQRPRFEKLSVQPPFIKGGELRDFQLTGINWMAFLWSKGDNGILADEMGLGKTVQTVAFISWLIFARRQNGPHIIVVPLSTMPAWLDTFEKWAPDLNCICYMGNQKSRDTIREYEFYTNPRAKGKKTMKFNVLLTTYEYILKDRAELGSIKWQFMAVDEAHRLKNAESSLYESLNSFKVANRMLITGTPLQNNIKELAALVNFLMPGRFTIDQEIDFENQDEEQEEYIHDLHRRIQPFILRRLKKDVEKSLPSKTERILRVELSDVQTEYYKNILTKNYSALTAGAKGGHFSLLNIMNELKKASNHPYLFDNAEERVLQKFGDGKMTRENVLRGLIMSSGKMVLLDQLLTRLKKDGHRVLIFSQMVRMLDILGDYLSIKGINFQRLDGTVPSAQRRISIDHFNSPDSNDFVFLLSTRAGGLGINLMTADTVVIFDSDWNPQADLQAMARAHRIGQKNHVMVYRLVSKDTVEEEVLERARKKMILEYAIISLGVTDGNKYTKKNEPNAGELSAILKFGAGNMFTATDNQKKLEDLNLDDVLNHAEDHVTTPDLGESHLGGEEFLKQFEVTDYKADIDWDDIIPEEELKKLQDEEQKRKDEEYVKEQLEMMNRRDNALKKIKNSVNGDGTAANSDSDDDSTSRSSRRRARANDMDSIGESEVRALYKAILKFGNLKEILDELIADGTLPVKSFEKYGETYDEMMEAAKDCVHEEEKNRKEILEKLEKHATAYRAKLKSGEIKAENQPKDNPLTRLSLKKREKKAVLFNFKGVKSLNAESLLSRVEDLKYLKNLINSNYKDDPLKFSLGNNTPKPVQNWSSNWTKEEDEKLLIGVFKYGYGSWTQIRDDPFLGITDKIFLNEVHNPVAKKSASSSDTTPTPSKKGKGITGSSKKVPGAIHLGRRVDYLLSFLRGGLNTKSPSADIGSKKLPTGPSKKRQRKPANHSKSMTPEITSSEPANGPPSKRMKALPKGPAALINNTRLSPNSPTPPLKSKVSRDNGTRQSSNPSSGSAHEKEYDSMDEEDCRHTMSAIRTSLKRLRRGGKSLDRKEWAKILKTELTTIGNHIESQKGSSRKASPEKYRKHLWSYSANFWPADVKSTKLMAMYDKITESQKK

Sialic acid-binding Ig-like lectin 9 (Homo sapiens), sequence (Q9Y336 whole entry): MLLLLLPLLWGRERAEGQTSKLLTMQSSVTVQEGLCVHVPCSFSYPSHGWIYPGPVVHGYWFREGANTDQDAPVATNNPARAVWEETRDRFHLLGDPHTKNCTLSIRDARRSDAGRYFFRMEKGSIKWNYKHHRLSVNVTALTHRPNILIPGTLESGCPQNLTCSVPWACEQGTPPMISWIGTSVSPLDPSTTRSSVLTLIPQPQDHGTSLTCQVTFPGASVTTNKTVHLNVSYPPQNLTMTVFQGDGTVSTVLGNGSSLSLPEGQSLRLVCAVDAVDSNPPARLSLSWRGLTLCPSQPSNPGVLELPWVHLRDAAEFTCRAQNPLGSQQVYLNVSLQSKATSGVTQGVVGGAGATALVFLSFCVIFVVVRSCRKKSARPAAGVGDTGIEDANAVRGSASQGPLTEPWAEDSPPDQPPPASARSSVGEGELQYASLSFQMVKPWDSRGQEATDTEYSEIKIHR
Protein translocase subunit SecA (Escherichia coli (strain K12)), sequence (P10408 whole entry): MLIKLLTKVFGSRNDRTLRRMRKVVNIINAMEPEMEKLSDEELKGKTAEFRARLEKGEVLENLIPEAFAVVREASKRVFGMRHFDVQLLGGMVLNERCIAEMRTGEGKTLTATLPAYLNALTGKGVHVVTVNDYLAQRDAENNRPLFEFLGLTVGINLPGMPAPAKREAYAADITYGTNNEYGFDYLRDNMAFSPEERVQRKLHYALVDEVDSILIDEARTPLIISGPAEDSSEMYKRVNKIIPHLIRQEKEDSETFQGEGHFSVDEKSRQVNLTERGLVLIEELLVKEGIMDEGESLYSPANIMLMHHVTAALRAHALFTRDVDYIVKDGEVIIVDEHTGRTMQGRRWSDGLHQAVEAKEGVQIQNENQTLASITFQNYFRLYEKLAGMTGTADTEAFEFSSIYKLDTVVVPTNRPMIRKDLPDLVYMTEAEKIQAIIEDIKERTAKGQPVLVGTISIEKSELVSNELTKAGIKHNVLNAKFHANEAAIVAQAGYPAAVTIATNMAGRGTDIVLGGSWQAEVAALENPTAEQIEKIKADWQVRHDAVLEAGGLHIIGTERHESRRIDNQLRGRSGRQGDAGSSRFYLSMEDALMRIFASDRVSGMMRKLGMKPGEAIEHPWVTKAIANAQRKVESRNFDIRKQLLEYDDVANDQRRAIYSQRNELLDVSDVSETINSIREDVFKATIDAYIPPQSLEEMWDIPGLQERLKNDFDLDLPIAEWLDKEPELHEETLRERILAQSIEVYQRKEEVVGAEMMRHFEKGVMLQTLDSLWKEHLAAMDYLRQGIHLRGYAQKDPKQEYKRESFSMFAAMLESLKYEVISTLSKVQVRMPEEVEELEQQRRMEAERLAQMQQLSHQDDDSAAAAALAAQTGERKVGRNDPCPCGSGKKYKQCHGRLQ

Compound	Percent Effect [1] [%]	Percent Effect [2] [%]	Percent Effect [3] [%]	Percent Effect [4] [%]	Percent Effect [5] [%]	Percent Effect [6] [%]	Percent Effect [7] [%]	Percent Effect [8] [%]	Percent Effect [9] [%]	Percent Effect [10] [%]	Percent Effect [11] [%]
Cc1occc1C(=O)N1CCC2(CC1)CC(c1cccnc1)C(=O)N2C (configuration not stated)	-1.69	10.7	-2.33	5.45	-1.74	-19.9	5.64	-9.07	2.08	12.5	-5.44
OC(CN1CCC(c2ccn[nH]2)CC1)c1cccc(F)c1 (configuration not stated)	1.18	12.7	4.09	4.6	-3.49	6.84	6.31	13.5	5.42	11.4	-4.54
O=C(NCCNc1ncccn1)N(Cc1ccc(F)cc1F)C1CC1	-3.52	10.1	-4.4	16.9	-2.36	1.52	-3.03	8.99	2.46	8.86	-3.1
Cc1ccc(S(=O)(=O)NC(=O)c2cccc(OCC(N)=O)c2)s1	-3.68	20.2	-5.82	-5.61	0.0944	4.18	12	4.54	6.4	13.9	-5.68
Cn1cnc2c1C(COCC1CCOCC1)CN(C(=O)c1ccoc1)C2 (configuration not stated)	1.37	18.7	4.82	-8.07	1.38	-1.63	14.5	-17.8	1.06	6.41	-5.31
CN(C)C(=O)[C@@H]1C[C@@H]2CCN(Cc3nccs3)C[C@@H]2O1	-4.02	2.7	4.31	-1.06	-3.62	-3.5	21.8	-10.8	4.32	7.69	3.4
O=C(C1CCOCC1)N1C[C@@H]2[C@@H](C1)OCC(=O)N2Cc1ccncc1	-1.9	-2.74	-1.14	7.63	1.19	-0.399	4.2	2.13	2.08	-6.17	-1.66
c1ccc(Cc2noc(CNC3CCc4ncnn4C3)n2)cc1 (configuration not stated)	-2.79	16.2	-4.03	4.98	3.81	-3.88	8.44	1.98	10.9	25.6	-5.11
Cc1cc(C)n(CC2CCCN2C(=O)c2ccc(C(N)=O)cn2)n1 (configuration not stated)	-6.82	16.5	1.06	-0.198	2.56	1.5	7.38	7.83	-3.12	17.7	-27.9
COc1ccccc1CC1CCCN(CC(=O)N2CCOCC2)C1 (configuration not stated)	-0.695	-7.79	1.77	6.99	1.08	2.32	-1.54	2.85	-1.91	0	-10
Cc1cc(CN2CCCC2c2c(C)nn(C)c2Cl)no1 (configuration not stated)	-2.25	21.1	-2.49	-2.11	3.46	3.24	13.4	3.96	10.3	28.4	-10.3
O=C(NC1CC1)[C@H]1CC[C@@H]2[C@@H](CCN2c2ncc(F)cn2)O1	-3.27	2.6	0.23	1.05	-0.688	-2.76	4.16	11	3.23	1.24	134
CN(C)S(=O)(=O)N1CCC[C@]2(C[C@@H](Oc3ccccn3)CO2)C1	-0.984	7.79	2.82	5.42	-4.63	-5.81	9.75	5	-1.06	6.41	-6.01
CC(Cn1ccnc1)NC(=O)N1CCN(Cc2cccnc2)CC1 (configuration not stated)	-5	18.4	-6.12	5.79	8.46	-3.83	11.5	4.46	7.35	19.5	-10.3
COCCNC(=O)CN1CCN(c2nc(C)cs2)C(C)C1 (configuration not stated)	-6.14	16.2	-5.78	22	5.11	-1.29	13.3	-1.44	2.97	15.8	-7.53
COc1cccc(CN(C)C(=O)CN2CCN(c3nccn3C)CC2)c1	-1.77	8	-12.7	7.67	3.99	14.1	20.6	1.29	10.4	21	-3.45
Cc1cccc(C(=O)NC(CN2CCCC2=O)c2ccccc2)n1 (configuration not stated)	-2.94	13.2	-3.02	7.02	5.83	6.13	8.35	-4.47	5.39	21.9	-10.3
